High-throughput results from PubChem BioAssay.
In the library only some 2.9% were active in any assay of this set; here they are far more common.
MEKK2 mut-MEK5 = MEK5 binding signal on mutant MEKK2 PB1, primary screen, biochemical, multiplex bead flow cytometry, Alexa488-MEK5; Alexa488-MEK5 binding to MEKK2 mutant; percent response, % at 10 µM; 0.35% of 290,000 active; AID 1530, 2009; in the data active means percent response above about 24%, passing the limit was not always enough
MEKK2 WT-MEK5 = modulators of MEK5 binding to wildtype MEKK2, primary screen, biochemical, multiplex bead flow cytometry, Alexa488-MEK5; Alexa488-MEK5 binding to MEKK2 WT; actives lie on both sides; binding response (% of control), % at 10 µM; 1.1% of 290,000 active; AID 1531, 2009; Mitogen-activated protein kinase kinase kinase 2 (Homo sapiens), Q9Y2U5; in the data active means binding response below about 67% or above about 130%
MEKK3 PB1 HTS = modulators of MEKK3-MEK5 PB1 binding, primary screen, biochemical, wildtype MEKK3, multiplex bead flow cytometry, Alexa488-MEK5; Mitogen-activated protein kinase kinase kinase 3 (Homo sapiens), Q99759; bead-based flow cytometry, Alexa488-MEK5 binding to MEKK3; actives lie on both sides; 0 = blocked by unlabeled MEK5, 100 = vehicle; binding response (% of control), % at 10 µM; 1.4% of 290,000 active; AID 1529, 2009;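 active means binding response more than 3 SD above or below the average of its plate-row segment, actives on both sides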;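 further: Alexa488 bead fluorescence after subtracting the streptavidin-only scavenger bead signal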
ABCB6 inh MLPCN = ABCB6 transporter inhibitors, primary screen, K562-ABCB6 cells, flow cytometry, MLPCN library | ATP-binding cassette sub-family B member 6 (Homo sapiens), Q9NP58 | K562-ABCB6 porphyrin accumulation, 1 h; stronger effect = lower value | fluorescence ratio to DMSO, % at 10 µM | 0.19% of 360,000 active | AID 602162, 2011;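 active means fluorescence ratio to DMSO below 75%, the collection mean minus 3 SD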;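 further: signal is porphyrin accumulated inside mitochondria; lower ratio means ABCB6 inhibition with less porphyrin fluorescence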
Target sequence (Q9NP58 whole entry, looked up): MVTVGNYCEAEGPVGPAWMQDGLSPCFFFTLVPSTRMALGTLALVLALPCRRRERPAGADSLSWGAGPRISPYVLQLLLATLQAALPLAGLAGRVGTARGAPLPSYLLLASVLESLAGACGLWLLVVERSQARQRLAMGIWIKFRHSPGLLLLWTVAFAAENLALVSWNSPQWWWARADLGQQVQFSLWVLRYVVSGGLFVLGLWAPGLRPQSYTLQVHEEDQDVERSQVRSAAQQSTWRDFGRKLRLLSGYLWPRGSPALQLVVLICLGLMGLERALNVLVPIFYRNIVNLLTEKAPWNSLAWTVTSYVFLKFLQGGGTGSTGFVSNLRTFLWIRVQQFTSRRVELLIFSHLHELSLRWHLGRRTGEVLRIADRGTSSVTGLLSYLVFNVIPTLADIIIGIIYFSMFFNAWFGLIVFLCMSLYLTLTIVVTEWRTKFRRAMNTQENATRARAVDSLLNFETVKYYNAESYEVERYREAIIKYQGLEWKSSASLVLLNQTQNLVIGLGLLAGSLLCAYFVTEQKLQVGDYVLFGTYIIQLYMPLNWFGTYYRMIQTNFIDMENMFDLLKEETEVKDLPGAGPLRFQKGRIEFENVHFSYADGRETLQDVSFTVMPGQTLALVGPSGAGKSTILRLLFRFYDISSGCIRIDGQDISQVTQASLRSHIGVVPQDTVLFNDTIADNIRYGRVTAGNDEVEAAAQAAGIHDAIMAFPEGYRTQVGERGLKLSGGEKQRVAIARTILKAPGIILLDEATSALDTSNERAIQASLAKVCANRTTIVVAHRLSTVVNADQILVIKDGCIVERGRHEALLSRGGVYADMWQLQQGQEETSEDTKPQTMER
CRFR2-BP ag = agonists of CRF-BP/CRF-R2 complex, primary screen, cell-based, HEK293, calcium dye fluorescence, uHTS. CRF-binding protein / CRF receptor 2 complex (human). calcium dye fluorescence (FLIPR); percent of saturating CRF peptide response. activation, % at 13.2 µM. 0.46% of 350,000 active;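 active means activation of at least 50%, plus an integration ratio under a set limit after plate pattern correction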
CRFBP-R2 block = antagonists of CRF-BP/CRF-R2 complex, primary screen, cell-based, HEK293, calcium dye fluorescence, uHTS; CRF-induced calcium fluorescence; inhibition, % at 11.8 µM; 0.59% of 350,000 active; AID 588475, 2011;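 active means inhibition of the ligand-induced calcium signal above about 50% at the single tested concentration, limit read from the data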
MEKK2wt confirm = modulators of MEK5 binding to wildtype MEKK2, confirmation, biochemical, single concentration, multiplex bead flow cytometry | Alexa488-MEK5 binding to MEKK2 WT; actives lie on both sides | binding response (% of control), % at 10 µM | 2.4% of 5,900 active | shares compounds with MEKK3 PB1 HTS; in the data active means binding response below about 16% or above about 210%; inactive means in between
MEKK2mut-MEK5 = mutant MEKK2 PB1-MEK5 binding signal retest – biochemical, single concentration, multiplex bead flow cytometry, confirmation | shares compounds with MEKK3 PB1 HTS | Alexa488-MEK5 binding to MEKK2 mutant | percent response, % at 10 µM | 2% of 5,900 active | AID 1893, 2009; in the data active means percent response mostly above about 71%, no sharp cut-off; inactive means mostly below about 38%;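 further: higher means compound restores mutant binding toward wildtype level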
MEKK3-MEK5 inh = MEKK3 wild-type PB1 binding to MEK5, inhibitors, confirmation, biochemical, bead multiplex flow cytometry, single concentration, wildtype | shares compounds with MEKK3 PB1 HTS | AID 1894, 2009 | 1.8% of 5,900 active | Alexa488-MEK5 binding to MEKK3; stronger effect = lower value | binding response (% of control), % at 10 µM;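 active means binding response below 72% of control, or above a set upper limit, though filed actives all read lower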
Large screens that a line does not name were inactive (follow-up assays come after a bar, where shown); ! = not active in a repeat; [ ] = another dose, or the depositor's remark.

CCCC1=NN(C(=O)CCc2ccccc2O)C(O)(C(F)(F)F)C1 (stereo not drawn)	MEKK3 PB1 HTS 138 | MEKK2wt confirm inactive | MEKK2mut-MEK5 inactive | MEKK3-MEK5 inh inactive
CN(C)c1ccc(/C=C/C=C2/SC(=S)N(c3ccccc3)C2=O)cc1	MEKK3 PB1 HTS 0.0[inhibitor] (no result: MEKK2 mut-MEK5, MEKK2 WT-MEK5) | MEKK2wt confirm inactive | MEKK2mut-MEK5 inactive | MEKK3-MEK5 inh 69.0
O=C(O)c1ccc(N2C(=O)/C(=C/C=C/c3ccccc3)SC2=S)cc1	none
O=C(CSc1nc2ccc(Nc3nc(N4CCOCC4)nc(N4CCOCC4)n3)cc2s1)Nc1ccccc1F	none
CC(C)Cc1ccc([C@H](C)C(=O)O)cc1	none
C=CCc1cccc(/C=N/NC(=O)c2ccc3nc[nH]c3c2)c1O	none
O=C(N/N=C/c1ccccc1)NC1CCCCC1	MEKK3 PB1 HTS 67[inhibitor] | MEKK2wt confirm inactive | MEKK2mut-MEK5 inactive | MEKK3-MEK5 inh inactive
CC(C)COCC(CN(Cc1ccccc1)c1ccccc1)N1CCCC1 (stereo not drawn)	MEKK2 WT-MEK5 146! | MEKK2wt confirm inactive | MEKK2mut-MEK5 inactive | MEKK3-MEK5 inh inactive
CCOC(=O)C1CCN(Cc2ccc(F)cc2F)CC1	none
O=C(Cn1c(O)c(/C=C2\C=Nc3ccccc32)sc1=O)N1CCOCC1	none
CN(/N=C/c1ccncc1)c1cnc2ccccc2n1	MEKK3 PB1 HTS 74.0[inhibitor] | MEKK2wt confirm inactive | MEKK2mut-MEK5 inactive | MEKK3-MEK5 inh inactive
COc1ccc(C(=O)NCC(C)NC(=O)c2ccc(OC)cc2)cc1 (stereo not drawn)	none (no result: MEKK2 mut-MEK5, MEKK2 WT-MEK5, MEKK3 PB1 HTS)
CC1=CC2=NC(=O)/C(=C\c3cccn3CCOc3ccccc3)C(=N)N2O1	MEKK3 PB1 HTS 132 | MEKK2wt confirm inactive | MEKK2mut-MEK5 inactive | MEKK3-MEK5 inh inactive
CS(=O)(=O)Nc1ccc(C2=NN(S(C)(=O)=O)C(c3ccccc3)C2)cc1 (stereo not drawn)	none
CCN(CC(=O)NCc1ccc(Cl)cc1)CC(=O)NC1(C#N)CCCC1	none
COc1ccc(C(=O)Nc2c(C)ccc3nsnc23)cc1[N+](=O)[O-]	none
O=C(CN1CCOCC1)Nc1ncc(Cc2ccccc2Cl)s1	none
Cc1cc(C)c(COc2ccc(/C=N/n3c(C)n[nH]c3=S)cc2)c(C)c1	MEKK3 PB1 HTS 72[inhibitor] | MEKK2wt confirm inactive | MEKK2mut-MEK5 inactive | MEKK3-MEK5 inh inactive
O=C(O)CCc1ccc(S(=O)(=O)Nc2ccc(OCc3ccccc3)cc2)cc1	none
CC1CCCCC12NC(=O)N(CC(=O)Nc1ccc(OC(F)F)cc1)C2=O (stereo not drawn)	none (no result: MEKK2 mut-MEK5, MEKK2 WT-MEK5, MEKK3 PB1 HTS)
CC1CCCN(C(=O)C2CCN(CCCc3ccccc3)CC2)C1 (stereo not drawn)	MEKK3 PB1 HTS 79.0[inhibitor] (no result: ABCB6 inh MLPCN) | MEKK2wt confirm inactive | MEKK2mut-MEK5 inactive | MEKK3-MEK5 inh inactive
CCOC(=O)c1c(C)[nH]c2cc(Br)c(O)cc12	MEKK2 WT-MEK5 2.0[inhibitor], MEKK3 PB1 HTS 2.0[inhibitor] | MEKK2wt confirm inactive | MEKK2mut-MEK5 inactive | MEKK3-MEK5 inh inactive
O=C(Nc1ccc(N2CCCCC2)cc1)c1cncc(Br)c1	MEKK2 WT-MEK5 38[inhibitor] | MEKK2wt confirm inactive | MEKK2mut-MEK5 inactive | MEKK3-MEK5 inh inactive
Cc1cccc(C)c1NC(=O)C1(N(Cc2ccco2)C(=O)CC2NC(=O)NC2=O)CCCC1 (stereo not drawn)	MEKK2 WT-MEK5 3.0[inhibitor], MEKK3 PB1 HTS 3.0[inhibitor] | MEKK2wt confirm inactive | MEKK2mut-MEK5 inactive | MEKK3-MEK5 inh inactive
N#CCCN(Cc1ccncc1)C(=S)NC1CC2C=CC1C2 (stereo not drawn)	MEKK3 PB1 HTS 47[inhibitor] | MEKK2wt confirm inactive | MEKK2mut-MEK5 inactive | MEKK3-MEK5 inh inactive
COc1ccc(N2C(=O)C3C4c5ccccc5C(C=Nc5ccc(C)cc5C)(c5ccccc54)C3C2=O)cc1 (stereo not drawn)	none
COc1ccc(-c2[nH]c(-c3ccc(C)cc3)nc2SCC(=O)Nc2nccs2)cc1	MEKK3 PB1 HTS 134 | MEKK2wt confirm inactive | MEKK2mut-MEK5 inactive | MEKK3-MEK5 inh inactive
C=CCS/C(N)=N\N=C\c1c(O)ccc2ccccc12	MEKK3 PB1 HTS 139 | MEKK2wt confirm inactive | MEKK2mut-MEK5 inactive | MEKK3-MEK5 inh inactive
O=C(COC(=O)C1(c2cccc(F)c2)CCCC1)NCc1cccs1	none
O=C(CNC(=S)NC(=O)c1ccccc1)c1ccccc1	none
COc1ccc(NC(=O)NNC(=O)CCc2ccc(O)c(O)c2)cc1OC	none
COc1ccc(-c2ccnc(SCC(=O)c3ccc(Cl)cc3)n2)cc1	none
CC[C@]12c3[nH]c4ccc(OC)cc4c3CCN1C(=O)C(CC(=O)NCc1ccco1)C[C@@H]2C(=O)N1CCN(C(=O)c2ccco2)CC1 (stereo partly drawn)	none (no result: MEKK2 mut-MEK5, MEKK2 WT-MEK5, MEKK3 PB1 HTS)
Cn1c(N/N=C\c2cccc(O)c2)cc(=O)n(C)c1=O	MEKK3 PB1 HTS 146 | MEKK2wt confirm inactive | MEKK2mut-MEK5 inactive | MEKK3-MEK5 inh inactive
COC(=O)Cn1c(=NC(=O)c2ccc(Cl)s2)sc2cc(F)ccc21	MEKK3 PB1 HTS 134 | MEKK2wt confirm inactive | MEKK2mut-MEK5 inactive | MEKK3-MEK5 inh inactive
COc1cc(OC)c2ccc(=O)oc2c1C(CCN1CCCC(C)C1)c1ccc2c(c1)OCO2 (stereo not drawn)	none
CC(CCc1ccc(O)cc1)NCCC(c1ccccc1)c1ccccc1 (stereo not drawn)	MEKK2 WT-MEK5 144 | MEKK2wt confirm inactive | MEKK2mut-MEK5 inactive | MEKK3-MEK5 inh inactive
O=c1[nH]n2c(=O)c3c([nH]c2c1N=Nc1cccc(Cl)c1)CCCC3	MEKK3 PB1 HTS 48[inhibitor], CRFBP-R2 block 67 | MEKK2wt confirm inactive | MEKK2mut-MEK5 inactive | MEKK3-MEK5 inh inactive
O=S(=O)(Nc1nc2ccccc2nc1Nc1ccc(N2CCOCC2)cc1)c1cc(Cl)ccc1Cl	MEKK3 PB1 HTS 150, CRFR2-BP ag 51 | MEKK2wt confirm inactive | MEKK2mut-MEK5 inactive | MEKK3-MEK5 inh inactive
